In PubChem BioAssay AID463173 (ICCB-Longwood Screening Facility, Harvard Medical School, 2010) one finds survival data, which are given here for 91 compounds.

Each structure is given as a SMILES string. Screen size: about 52,000 compounds; about 4,300 (8.3%) were called active. Shown is part of a subset that was picked to be rich in actives. Values without a mark were called inactive. No stated cut-off is given here; in the data, active means survival mostly below about 52% (no sharp cut-off); inactive means mostly above about 56%.

The test relates to DeltatarO mutant. The test can be described thus: growth inhibition of S. aureus wild type versus tarO mutant, primary screen, teichoic acid synthesis inhibitors, RN4220, OD600 (AID 463173). The conditions noted are these: OD600, 18 h, active compounds read low, screened at 18.75 µg/mL (by protocol).
Consider `O=C(NCc1ccc2c(c1)CCN2C(=O)c1ccccc1)c1ccccc1`, for which the survival was 79%.
With `Cc1cc(=O)n(Cc2ccccc2)c(=O)n1Cc1ccccc1` the figure was 89%; with `Cc1cc(C)cc(C(=O)NCC(c2ccc(N(C)C)cc2)N2CCCC2)c1` (stereo unspecified), 95%; with `Cc1cccc(NC(=O)Cn2c(SCC(=O)NCc3ccccc3)nc3ccccc32)c1C`, 119%.
For `Cc1ccc(-c2nc3ncccc3o2)cc1NC(=O)c1ccccc1Br` the value was 53%.
On to `Cc1ccc2oc(-c3ccc(C)c(NC(=O)c4ccc(-c5ccccc5[N+](=O)[O-])o4)c3)nc2c1`, for which the survival was 68%.
With `Cc1ccc(CNC(=O)c2ccc3c(c2)nc2n3CCCC2)cc1` the figure was 86%.
For `CCOc1ccc(NC(=O)N(Cc2c[nH]c3ccccc23)C2CCCCC2)cc1` the value was 74%; for `O=C(NCc1ccccc1)N(Cc1nc2ccccc2c(=O)[nH]1)C1CCCC1`, 52% (active).
For `CCN1CCN(C(c2ccccc2)c2c(O)cc(C)n(CCOC)c2=O)CC1` (stereo unspecified) the value was 84%.
As for `COc1ccc2c(c1)-c1nc(NC(=O)c3ccc(OC)c(Br)c3)sc1CC2`, the survival was 59%.
In the case of `CS(=O)(=O)N1CCSC1c1ccc(Cl)cc1Cl` (stereo unspecified), the survival was 109%.
For `COc1ccccc1-c1ncnn1-c1sc2c(c1C#N)CCCCC2` the value was -2% (active).
For `O=C(Nc1ccc(Cl)cc1)c1ccc2oc(=O)n(Cc3ccccc3)c2c1`, the survival is 67%.
With `Cc1ccc2nc(Nc3cccc(Cl)c3C)c(-n3nc(C)cc3C)nc2c1` the figure was 123%; with `Cc1cc(Nc2ccc(Br)cc2)n2nc(-c3ccccc3C)nc2n1`, 27% (active); with `CCc1ccccc1NC(=O)C1(C)Cc2ccccc2C(=O)O1` (stereo unspecified), 97%.
As to `COc1cccc(CNC(=O)c2oc3c(c2C)-c2nn(Cc4cccc(Cl)c4)cc2CC3)c1`, the survival was 76%.
In the case of `CCOC(=O)CC(NC(=O)CCc1c(C)nc2c(-c3ccccc3)c(C)nn2c1C)c1ccc(C)cc1` (stereo unspecified), the survival was 63%.
For `O=S(=O)(c1ccccc1)c1nc(-c2ccc(F)cc2)oc1NCc1ccccc1` the value was 67%.
For `Cc1ccc(NC(=O)C2CCCN(S(=O)(=O)c3cccc4nsnc34)C2)c(C)c1` (stereo unspecified) the value was 83%; for `O=C(NCc1cccs1)C1CCN(C(=O)N2CCOc3ccccc32)CC1`, 107%.
With `COc1ccc(OC)c(S(=O)(=O)NCCc2sc(-c3ccc(C)cc3)nc2C)c1` the figure was 94%; with `CCCOc1cccc(C(=O)N(Cc2ccc(C)o2)C2CCS(=O)(=O)C2)c1` (stereo unspecified), 90%.
For `COc1ccc(/C=C(\C#N)c2nc3ccccc3c(=O)[nH]2)cc1OC`, the survival was 86%.
`CC(C(=O)Nc1ccccc1)n1nnc2sc3c(c2c1=O)CCCC3` (stereo unspecified): the survival was 61%.
Consider `CCCN(CCC)C(=O)CSc1c2c(nc3ccc(Cl)cc13)CCCC2`, for which the survival is 38% (active).
In the case of `Cc1ccc(Cl)cc1N1CCN(C(=O)CCSCc2ccccc2F)CC1`, the survival is 89%.
For `COc1cc(Cl)c(C)cc1NC(=O)c1cnc(N2CCOCC2)c2ccccc12` the value was 71%; for `O=C(NC1CCCC1)c1ccc2c(c1)OCO2`, 69%.
Consider `COc1ccc(OC)c(CNc2ncnc3onc(C)c23)c1`, for which the survival is 129%.
As to `COc1ccc(CCNC(=O)c2cccc(Nc3nc4ccccc4nc3-n3nc(C)cc3C)c2)cc1OC`, the survival was 91%.
For `Fc1cccc(Cl)c1CNCCSc1nnnn1-c1ccccc1` the value was 79%; for `Cc1ccc(NC(=O)CSc2nc3nccnc3c(=O)n2CCc2c[nH]c3ccccc23)cc1C`, 37% (active); for `CCc1ccc(-c2cc(C)no2)cc1S(=O)(=O)Nc1ccc(Cl)cn1`, 17% (active).
With `Clc1ccccc1Nc1ncnc2c1nc1n2CCCCC1` the figure was 8% (active); with `CCN(CC)S(=O)(=O)c1ccc2c(c1)N(CC(=O)N1CCN(c3ccc(F)cc3)CC1)C(=O)CO2`, 94%.
With `CCOc1ccc(NS(=O)(=O)c2ccc3nc(-c4ccccc4)[nH]c3c2)cc1` the figure was 64%; with `CNC(=O)c1cc(-c2ccc(OC)cc2)nc2ccccc12`, 77%.
Regarding `O=C(c1cc2ccc3cccnc3c2[nH]1)N1CCN(c2cccc(C(F)(F)F)c2)CC1`, the survival was 0% (active).
For `COc1ccccc1C(=O)N(Cc1nc(-c2cccc(C)c2)no1)C(C)C` the value was 62%; for `Cc1oc2ccc(O)c(CN(C)Cc3ccccc3)c2c1C(=O)Nc1ccccc1`, 92%.
For `O=C(Cc1ccccc1)N(Cc1cccnc1)c1nc2ccc(Cl)cc2s1` the value was 72%; for `COc1cccc(NC(=O)CSc2nc3ccccc3nc2N2CCOCC2)c1`, 54%; for `COc1ccc(NC(=O)CSc2nc(-c3cccs3)cc(C(F)(F)F)n2)cc1Cl`, 37% (active).
For `Cc1cc(N2CCN(c3cc(Cl)ccc3C)CC2)n2nc(-c3ccccc3)nc2n1`, the survival was 77%.
For the compound `Cc1cc(C)cc(Nc2sc(C(=O)c3ccccc3)c(N)c2S(=O)(=O)c2ccccc2)c1`, the survival was 101%.
On to `CCOc1ccc(C(=O)OC(C)CN2CCCCC2)cc1` (stereo unspecified), for which the survival was 96%.
For the compound `O=C(CSc1nc(-c2ccc(F)cc2)[nH]c1-c1ccccc1)NCC1CCCO1` (stereo unspecified), the survival was 82%.
For `COc1cc(OC)c(NC(=O)CCc2c(C)nc3ncnn3c2C)cc1Cl` the value was 97%.
Consider `CCc1cccc(NC(=O)Cn2nc(CC)n3c(cc4cc(C)ccc43)c2=O)c1`, for which the survival is 56%.
With `CCN(CC)c1ccc(NC(=O)c2cc(CN3CCCC3)on2)c(C)c1` the figure was 102%; with `Cc1cccc(-c2nc3c(cnn3-c3ccccc3)c(=O)n2-c2ccc(Cl)cc2)c1`, 56%.
Take `COc1ccc(CNC(=O)c2c3c(nc4ccccc24)C(=O)N(C2CCCCC2)C3)cc1`: the survival was 83%.
With `CCOC(=O)c1c(NC(=O)COc2cc(C)ccc2C(C)C)sc(C)c1C` the figure was 63%.
Take `CC(C)OCCCNC(=O)CN1C(=O)COc2ccc(S(=O)(=O)N3CCOCC3)cc21`: the survival was 79%.
For the compound `CC1=C(C(=O)Nc2ccc(C)cc2C)C(c2ccccc2)n2ncc(C(=O)Nc3ccccc3)c2N1` (stereo unspecified), the survival was 58%.
With `COc1cccc(-c2nnc3n(Cc4ccc(F)cc4)c(=O)c4ccccc4n23)c1` the figure was 84%.
For `Cc1cccc(Cn2c(SCc3ccc(C(=O)NC4CCCCC4)cc3)nc3ccncc32)c1` the value was 75%; for `CCn1c(=O)c(=O)n(CC)c2cc(N3CCCCC3)c(NC(=O)c3cccc(OC)c3)cc21`, 85%.
In the case of `CCOC(=O)C1CCCN(S(=O)(=O)c2ccc3c(c2)CCCN3C(C)=O)C1` (stereo unspecified), the survival is 80%.
With `COc1ccc(C2CC(=O)c3cnc4c(-c5ccc(F)cc5)c(C)nn4c3C2)cc1OC` (stereo unspecified) the figure was 80%.
In the case of `O=C(Cn1nc(-c2ccc(Cl)cc2)c2ccccc2c1=O)Nc1cccc(Br)c1`, the survival was 28% (active).
Take `O=C(Nc1sc2c(c1C(=O)NCC1CCCO1)CCC2)c1cc(=O)c2cc(Cl)ccc2o1` (stereo unspecified): the survival was 43% (active).
With `Cc1cc(C)cc(NC(=O)Cc2csc(COc3cccc(C)c3)n2)c1` the figure was 90%; with `CCC(=O)N1CCc2cc(Br)cc(S(=O)(=O)NCCc3ccccc3)c21`, 43% (active); with `CCOc1ccccc1C(=O)Oc1c(Sc2ccccc2)c(C)nn1C(C)(C)C`, 91%.
With `Cc1nn2cc(-c3ccc(OC(C)C)cc3)nc2s1`, the survival is 84%.
On to `Cc1ccc(C(=O)c2oc3ccccc3c2NC(=O)c2cc(=O)c3ccccc3o2)cc1`, for which the survival is 57%.
For the compound `CCCCCN1C(C(=O)c2ccccc2)=C(NC(=O)c2ccc(OC)cc2)c2ccccc2S1(=O)=O`, the survival was 57%.
`CN(C)C(=O)CSc1n[nH]c(-c2ccccc2)n1`: the survival was 103%.
With `O=C(NCCCN1CCN(c2ccc(F)cc2)CC1)Nc1ccc(Cl)cc1` the figure was 72%.
As for `CCc1ccc(-c2nn(CC(=O)NC3CCCCC3)c3c2cnc2ccc(C)cc23)cc1`, the survival is 69%.
For the compound `COc1ccc(S(=O)(=O)N2CCC(c3ccncc3)CC2)cc1Cl`, the survival is 124%.
For `CCCc1cnc2c(c1SCC(=O)NCc1ccc(C)cc1)c(=O)n(C)c(=O)n2C`, the survival is -4% (active).
For `COc1cccc(CNC(=O)Cn2nc(N3CCN(c4ccccc4OC)CC3)ccc2=O)c1`, the survival is 86%.
With `Cc1cccc(-n2nnc(-c3nc(-c4cccs4)no3)c2N)c1C` the figure was 60%; with `CCc1ccc(NC(=O)Cn2nnc(C(=O)NCCc3ccccc3)c2N)cc1`, 99%.
On to `Cc1nn(CC(=O)NCc2ccco2)c(=O)c2nn(-c3ccccc3)c(C)c12`, for which the survival is 92%.
For `CCOC(=O)C1CCCN(C(=O)c2cc3c(=O)[nH]c4ccc(C)cc4c3s2)C1` (stereo unspecified) the value was 51%.
With `Oc1ccc(-c2nnc(SCc3ccc(Cl)cc3)o2)cc1` the figure was 89%; with `COc1ccc(NC(=O)CNC(=O)Cn2c(C)cc3ccccc3c2=O)c(OC)c1`, 62%.
For the compound `Cc1ccccc1Nc1c(-c2ccc(N3CCOCC3)cc2)nc2ncccn12`, the survival is 83%.
Consider `Cc1cccc(N(C)S(=O)(=O)c2nnc(NC(=O)C3CCCCC3)s2)c1`, for which the survival was 72%.
With `CC(CNC(=O)CCn1c(=O)c2cccn2c2ccc(F)cc21)c1ccccc1` (stereo unspecified) the figure was 34% (active).
With `C=Cc1ccc(Cn2c(C(=O)O)c(CNCc3ccccc3)c3ccc(C)cc32)cc1` the figure was 120%; with `CCC(=O)N1c2ccccc2C(C)(c2ccccc2)CC1(C)C` (stereo unspecified), -8% (active); with `Cc1occc1-c1nnc(SCC(=O)NCc2ccc3c(c2)OCO3)n1CC(C)C`, 88%.
With `COC(=O)c1sc2cccc(F)c2c1S(=O)(=O)Nc1ccc(N(C)C)cc1` the figure was 66%.
As to `CCC(C(=O)NCc1ccccc1Cl)n1nc(C)c2sc3ccccc3c2c1=O` (stereo unspecified), the survival was 103%.
With `CC(C)C(=O)Nc1c(C(=O)N2CCN(c3ccccc3F)CC2)oc2ccccc12` the figure was 58%.
